T1: FBXL12, Q9NXK8
T1 chain: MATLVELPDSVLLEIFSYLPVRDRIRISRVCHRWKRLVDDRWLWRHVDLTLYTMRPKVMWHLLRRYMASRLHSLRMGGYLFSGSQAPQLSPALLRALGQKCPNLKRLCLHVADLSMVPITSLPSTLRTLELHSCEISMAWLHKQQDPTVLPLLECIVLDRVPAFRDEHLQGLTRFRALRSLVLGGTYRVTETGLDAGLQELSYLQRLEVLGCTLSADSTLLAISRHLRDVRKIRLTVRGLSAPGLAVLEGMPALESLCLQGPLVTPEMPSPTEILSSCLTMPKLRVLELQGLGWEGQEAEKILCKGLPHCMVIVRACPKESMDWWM

B1: FBXL12_hotspot_9_120 (protein)
chain: RIVVIHEFLESLEDVGPRLTRAVDIAETAADAGWKVILVFSAASPEVAAAARRYLAEELGERVAALEARGAVIRVAESREEAERIKRELLEEALREEDEA
B2: FBXL12_hotspot_9_104 (protein)
chain: KHIVIVASASTREAFLNSARTALEIAIGLAKAGHKVTVILHHTRPETAEEARAAVKKELAELIEEAKELGIEIRFAATEEELERLLEEALREADEEEERE
B3: FBXL12_hotspot_9_118 (protein)
chain: RVLVISEYVRSEAEVEPAIARALAYARAAADAGWRVIVVISAASPAIAAHARRLLATRYGEEVAELRARGARIVVRDSRAAAEAEKARLLAEALAAEDAA
B4: FBXL12_hotspot_9_123 (protein)
chain: MIVVIRENVKREEDIEPALRRAVAYAEAAAEAGWRVILVFSASSEELKEKAKEILETKLGERVARLKARGARIVVTATEEEAERKKRELLEEALREEDEA
B5: FBXL12_hotspot_9_108 (protein)
chain: MLRILVATVSSLETAGPTIETAAAIARGLVAAGHRVRVIFISANAETGEEMLALARERLGALAAEEGRVTVVLRLAENEEEAEEIKEELLEEALEEVDRA
B6: FBXL12_hotspot_109_7 (protein)
chain: MTVIVGGLATRPEHAERTARYVLTITRGLLAAGHRVRVVLAGTEESREILEAAAAELRALGAEVTLVVAETPEEARALYEERLAEAEEELDEEEEEEEEE
B7: FBXL12_hotspot_9_106 (protein)
chain: MTILVTAYFEEESTIETTLKYALEIALGLAKAGHKVKVLIGAANEELLKKAKEILETKLKEIVEELKKLGVEIILVDSKEEYEKKKEELLKEAEEEEKEA
B8: FBXL12_hotspot_95_101 (protein)
chain: MRRVIILVRQAVTAENIESAIQAIERAAAIARGLRAAGVEVKLIVVAHAPDEETRARIEAAVERHRDVIDEFVLEETEEAMEEKAEELLEEALEEIDEAE
B9: FBXL12_hotspot_95_100 (protein)
chain: RRVVVVVFRHLVTPESAETVRQGVARFKAIVEGLRAAGVEVVAVLVLSYEDEESRALAEELKAEAAPLLDYAHLAPTREAAEAAYAELKARALAEADRLE
B10: FBXL12_hotspot_9_112 (protein)
chain: MTVILGVYAETEEELRRKLERALEYAEAALEAGWEVHIVVGAATPELAEAARRLLEEELGERVAELRARGAVIRVEETFEAARARREEIREEIERRAEEE
B11: FBXL12_hotspot_134_9 (protein)
chain: RTVVVIVSANGVSDAQARAAVDRAETIIAGLRAAGHRVLFVLVLSLADAAVGDALVARARAAAAAHGAEVVAAENVPAADFEAVLAAARARALARLDELE
B12: FBXL12_hotspot_9_107 (protein)
chain: KTVLVTAYFEKEETVETTLKYAMEIALGLAEAGHKVRVLIGAKNEEILKKAKEILETKLKETVERLKELGVEIIFVSSEEEYEKKKKELLEEMEKEEEEA
B13: FBXL12_hotspot_9_115 (protein)
chain: RTILVVASANTVERVRSTLETALKISIGLAEAGHKVILLIAAATEEVLEKAKELLETELKPLVEKLKELGVEVKEPVLYEEAEPLKEEILEEIDEEEEEE
B14: FBXL12_hotspot_9_103 (protein)
chain: MTVLVVGRATTPESVRTTVRTAVEIAEGLVAAGHEVVLILYAADPEVAEVLRRTVEEEFGERVAALRAAGARVVVAPDLEAGERAKREALEEIERREEEE
B15: FBXL12_hotspot_127_8 (protein)
chain: SDIEVRVSVPTYQSYRYAVAILLEMLKIDVKNGGKNVEKLLEQLKALMEDAAKHLPKEDVLELLDEAIKSLKELKKESPEHKELFDKAIKYLEKLRKEVE
B16: FBXL12_hotspot_9_122 (protein)
chain: RIVVISEFVESPEEVEPVVRRAVEYAEAAAAAGWRVIIVIAAASPEVAEHARRVLEERFGERVARLRAAGARIEVRASREEAERAKRELLEEALAEEDAA
B17: FBXL12_hotspot_9_114 (protein)
chain: RVLVLSFFAETREEAERELARMEEWARAALAAGWDVLIVVAAATEEVAAHARELLARMEAALRAAYPDRRVRVAVALTREAAAAAKAALLAELLAEADAA
B18: FBXL12_hotspot_9_119 (protein)
chain: KVLVIYERIENPEDVEPAIERAIEYARAAAEAGWKVIVVFSAANPEIAEHTRRLLETRFGEEVAELEARGARIVVRDNEEEAEETKERLLREALEEEDRE
B19: FBXL12_hotspot_9_113 (protein)
chain: RILVLSAFAETKEEAEEKLARIREWARAAAAAGWDVIIVVAASTEEVAEYARRLLEELEAELRAAYPDVRVRVDVRLTREEAEETKARLLAEALEEEDRR
B20: FBXL12_hotspot_9_109 (protein)
chain: RTRVVVGVVTSPETADSTLAMLRAVTSGLSRHDDRVHVLIVVQDPANRDALLARAEAVAAELEAEHPNVRVRVVAAPDEEAAEAARAAFLAEVDAEEAAA
B21: FBXL12_hotspot_9_105 (protein)
chain: KHIIVVASAATKEAFLNSSRTALEIAIGLAKAGHKVTVILSYDDPEKFEEWRAALEEELKELLEEAKELGIKIHYAPSPEEKERILEEVLEEHDEEEEEE
B22: FBXL12_hotspot_9_116 (protein)
chain: KTVVVLARALRVETVESTLRTALEIAIGLAKAGVKVHLVIGAADEEVLAKARELLATRLAPLVEEARALGVEVHEPALYEEAEALVEEILEEIDEEEEEE
B23: FBXL12_hotspot_9_125 (protein)
chain: RHVIISVTARTEEELREKIDRALDYAEAAAAAGWKVHLIVSGLSPELLAAAKELLATEHAERVAALKAAGAEIHLKETVEEGEALKAEILAEIEEEAERE
B24: FBXL12_hotspot_95_102 (protein)
chain: QRKVVVVYRHTVTPENLEQALAGLRRAKEIVEGLKAAGVEVYAVVAVSAETEEQRAQLEAEAEKVAKAADYALVEILLGATPEEVEERAEEMLEEVLKKI
B25: FBXL12_hotspot_9_121 (protein)
chain: RIVVIRQFIESEEEVGPTVRRAVAYARAAADAGWRVIIVISAASPEVAEAARRVLEEELGEEVAELRARGARIVVTSSREEAERKKAELLEAALAEEDAA
B26: FBXL12_hotspot_9_124 (protein)
chain: MHVIISQYAETEEEARRQIERALEYAKAAAEAGWKVTVIFSASTEELKEFIEELLETEYAEEVAELKAKGVEIHVVETEEEAERLKEEILEEIEEEAEEE
B27: FBXL12_hotspot_9_117 (protein)
chain: KTVIIGVVAATPEAARSTLAVAREIARGLAEAGIKVHVIMAASSEETREEVLAIFREAGAEIQAELADKGVKVRVAETMEEYERLKAEVLEEIDREEEEE
B28: FBXL12_hotspot_9_110 (protein)
chain: SSILVIAHVTTRETADTTLATARAVTTGLAAHHDRVDVLIVVSDPEHADEMAALAEATAAELEAEHPNVRAEVVRAPDEAAGRAAIEAREAEFLAAAAEE
B29: FBXL12_hotspot_81_97 (protein)
chain: KELDIVLSQQVQPGDTVEQVRAGLQYQVDLVEAAKAAGVKIRSITVRFSIDTSAFSPEEIEAILAAVEEARARIEALAKEAGAKLIDESAAAIAAVRAAL
B30: FBXL12_hotspot_9_111 (protein)
chain: SSILVVAHVTTAETADSTLETAEAVTRGLAEHHDEVKVLIVVTDPENADEMAAKAEAVAERLEAEHPNVTATVVRAPDEAAGRAAIEAAEAAFLAEADAA
B31: FBXL12_hotspot_82_98 (protein)
chain: MISIIGLVNRPPETAVESLRNTAETMIAIVEGARAAGVEVERAVLVVRADPETRAVAEELRPRLEAAGIEVHLKETSEEALATKEAILEEIERRWEEEEE
B32: FBXL12_hotspot_82_99 (protein)
chain: SIAIIGLVNRPPETAVASLRNTADTIITLVEGAREAGVEVVRAVLVVHADPETRAEAERLRPRLEAAGVEVHLEATSAAADARAEAIRAAIEARFAAEDA

Molecular target: T1, FBXL12, Q9NXK8
Assay: median log2 fold change of GCK-ALFA target abundance (FLAG IP / Myc IP barcode read proportion) (log2 ratio); each designed protein is fused to an ALFA-tag nanobody in HEK293 cells to bring the named protein to FLAG-tagged glucokinase (GCK); Myc marks an untargeted standard; higher = target protein stabilised (more abundant)
Conditions: target protein: 3xFLAG-MCP-GCK-ALFA reporter; HEK293 landing pad (RPLP)
Experimental: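 LABEL-seq trans screen in HEK293 landing-pad cells. Each de novo designed 100-aa effector handle, binding the indicated effector (E3 ligase, DUB or autophagy protein), is fused to a constant NbALFA target handle and induced with 2 ug/mL doxycycline. A FLAG-MCP-GCK-ALFA target and a Myc-MCP standard reporter were transfected, and after 48 h circRNA barcodes were recovered by anti-FLAG and anti-Myc IP and sequenced. The value is the median across barcodes (at least 3 per design) of log2(FLAG/Myc read-proportion ratio), with the two transfection replicates pooled. Negative values mean degradation and positive values mean stabilisation of the target.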

Q: B1 was tested. Which “median log2 fold change” value did it give?
A: Its value is -0.0369.

Q: How did the “median log2 fold change” value turn out when B2 was run?
A: The value was 0.00127.

Q: Which “median log2 fold change” value does the source give for B3 here?
A: Its value is -0.563.

Q: For B4, which “median log2 fold change” value is on record?
A: The value was -0.0307.

Q: With B5 as the binder, how does the “median log2 fold change” value read?
A: The value was -0.0498.

Q: B6 was tested. Which “median log2 fold change” value did it give?
A: Its value is 0.117.

Q: Which “median log2 fold change” value does the source give for B7 here?
A: Its value is -0.24.

Q: For B8, which “median log2 fold change” value is on record?
A: The value was -0.00895.

Q: B9 was tested. Which “median log2 fold change” value did it give?
A: The value was -0.315.

Q: For B10, which “median log2 fold change” value is on record?
A: Its value is -0.276.

Q: With B11 as the binder, how does the “median log2 fold change” value read?
A: Its value is 0.11.

Q: For B12, which “median log2 fold change” value is on record?
A: Its value is 0.196.

Q: B13 was tested. Which “median log2 fold change” value did it give?
A: The value was 0.00902.

Q: B14 was tested. Which “median log2 fold change” value did it give?
A: Its value is 0.0779.

Q: With B15 as the binder, how does the “median log2 fold change” value read?
A: Its value is -0.133.

Q: For B16, which “median log2 fold change” value is on record?
A: Its value is 0.0626.

Q: Which “median log2 fold change” value does the source give for B17 here?
A: The value was -0.157.

Q: B18 was tested. Which “median log2 fold change” value did it give?
A: Its value is 0.0418.

Q: How did the “median log2 fold change” value turn out when B19 was run?
A: The value was -0.106.

Q: With B20 as the binder, how does the “median log2 fold change” value read?
A: The value was 0.0457.

Q: For B21, which “median log2 fold change” value is on record?
A: Its value is 0.136.

Q: With B22 as the binder, how does the “median log2 fold change” value read?
A: Its value is 0.0101.

Q: For B23, which “median log2 fold change” value is on record?
A: Its value is 0.23.

Q: B24 was tested. Which “median log2 fold change” value did it give?
A: The value was 0.243.

Q: B25 was tested. Which “median log2 fold change” value did it give?
A: Its value is -0.228.

Q: With B26 as the binder, how does the “median log2 fold change” value read?
A: The value was -0.161.

Q: How did the “median log2 fold change” value turn out when B27 was run?
A: The value was 0.0889.

Q: B28 was tested. Which “median log2 fold change” value did it give?
A: Its value is -0.0129.

Q: With B29 as the binder, how does the “median log2 fold change” value read?
A: The value was 0.149.

Q: B30 was tested. Which “median log2 fold change” value did it give?
A: The value was 0.154.

Q: For B31, which “median log2 fold change” value is on record?
A: Its value is 0.108.

Q: How did the “median log2 fold change” value turn out when B32 was run?
A: The value was 0.0901.
